Experimental findings from PubChem BioAssay AID2685 (National Center for Advancing Translational Sciences (NCATS), 2010) are described below.

Out of some 320,000 compounds screened, about 2,100 (0.66%) were called active. Inconclusive results (about 53%) are left out. Calls follow the shape of the dose curve; as a rule, active = well fitted inhibition curve with a large enough effect in the signal ratio, with a control signal flat (not every such curve was filed as active); inconclusive = small, poorly fitted or top-dose-only effect, or effect the other way, or a change in a side signal; inactive = flat fitted curve, though single readings scatter; the % refers to the signal ratio. The entries come from a sample that favours actives as a whole.
Potency is read from the fitted curve at half-maximal effect.

A short description of the assay: qHTS Assay for Lipid Storage Modulators in Drosophila S3 Cells.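 As to cell number change: cells counted by Cell Tracker Red CMTPX staining in the red channel.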 As to lipid storage change, negative = inhibition: % is scaled to controls: 0 for no effect and ±100 for the full control effect. The note with it: BODIPY lipid droplet fluorescence, 18-24 h, cells fed with added oleic acid; cell number change: measured here: cell count max response; series mostly up to 46.1 µM; lipid storage change, negative = inhibition: at the top concentration. Summed up: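 Drosophila S3 cells got compounds at several concentrations plus oleic acid (400 uM solution). Laser-scanning cytometry with 488 nm excitation read lipid droplets at 500-530 nm and cells at 575-640 nm. Percent activity was relative to 20 uM Triacsin C.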
For the compound `COC(=O)c1ccccc1NC(=O)c1cccnc1`, the compound was classed as inactive and the cell number change is 10.2%.

For `Oc1ccccc1-c1nc(NCc2ccccc2)c2ccccc2n1`, the “lipid storage change, negative = inhibition” value is -0.207% (inactive) and the cell number change is 2.04%.

`Cc1cccc(N(Cc2cc(=O)[nH]c3ccccc23)C(=O)CCl)c1`: the Potency was 20.6 µM (active) and the cell number change came out at -1.53%.

Regarding `COc1ccc(NC(=O)c2cccc([N+](=O)[O-])c2)cc1`, the “lipid storage change, negative = inhibition” value is -3.42% (inactive) and the cell number change was 0.213%.

Consider `O=C(NC(=S)Nc1ccc(S(=O)(=O)Nc2nccs2)cc1)c1ccc(Br)o1`, for which the “lipid storage change, negative = inhibition” value was 2.23% (inactive).

On to `Cc1cc(NC(=O)Nc2cccc([N+](=O)[O-])c2)no1`, for which the “lipid storage change, negative = inhibition” value is 18.7% (inactive).

For `CCOC(=O)c1cc(C)n(-n2cnnc2)c1C`, the Potency was 10.3 µM (active) and the cell number change stood at 1.94%.

With `CCOc1ccc(C(=O)NNC(=O)c2cc(S(=O)(=O)N3CCOCC3)ccc2Cl)cc1`, the Potency was 25.9 µM (active) and the cell number change was 8.57%.

For the compound `CCN1CCN(S(=O)(=O)c2ccc(Cl)c(C(=O)N(C)C(c3ccccc3)c3ccccc3)c2)CC1`, the call was inactive.

For `CC(C(=O)NC(C)(C)C)N(Cc1cccs1)C(=O)CCN1CCc2ccccc21` (stereo not given), the “lipid storage change, negative = inhibition” value is 6.26% (inactive) and the cell number change was found to be 1.12%.

Turning to `Cc1ccc(NC(=O)c2cc(S(=O)(=O)NCCC3=CCCCC3)ccc2F)cc1`, the “lipid storage change, negative = inhibition” value was -15.8% (inactive) and the cell number change stood at -3.48%.

In the case of `O=C(O)c1cccc2c3c([nH]c12)CCCC3`, the “lipid storage change, negative = inhibition” value is -7.44% (inactive) and the cell number change is 23.1%.

Regarding `Cc1ccnc(NC(=O)c2ccc(Cl)s2)c1`, the result was inactive.

Turning to `O=C(NC(NC(=S)Nc1c(Cl)cccc1Cl)C(Cl)(Cl)Cl)c1cccc([N+](=O)[O-])c1` (stereo not given), the Potency was 3.66 µM (active) and the cell number change is 18.3%.

For the compound `C/C(=C\c1cc2ccccc2o1)C1Nc2cccc3cccc(c23)N1`, the “lipid storage change, negative = inhibition” value was 19.1% (inactive) and the cell number change is 7.96%.

For the compound `COc1cc(C=O)ccc1OCC(=O)Nc1ccccc1N1CCOCC1`, the Potency is 2.59 µM (active) and the cell number change is -24.3%.

Take `COC(=O)c1c(NC(=O)CN2C(=O)NC3(CCC(C)CC3)C2=O)sc2c1CCC2` (stereo not given): the “lipid storage change, negative = inhibition” value was 20.5% (inactive) and the cell number change was determined as -11.8%.

Regarding `Cc1ccc(NC(=O)C2CCN(S(C)(=O)=O)CC2)cc1C`, the Potency was 6.51 µM (active).

Regarding `Cc1ccc(-c2cc([C@H]3[C@H]4C=CC[C@@H](C)[C@@H]4C(=O)N3Cc3ccccc3)ccc2F)cc1`, the compound was called inactive and the cell number change was -1.15%.

For `CC(C)OP(=O)(OC(C)C)C(Nc1ccc(C(=O)O)cc1)c1ccccc1` (stereo not given), the “lipid storage change, negative = inhibition” value was -19.3% (inactive) and the cell number change is -10.6%.

Turning to `O=C1c2cccc3cccc(c23)C(=O)N1Nc1ccccc1`, the “lipid storage change, negative = inhibition” value is -24.6% (inactive) and the cell number change is 13.9%.

As for `N/C(CCN1CCOCC1)=N/O`, the “lipid storage change, negative = inhibition” value was -0.675% (inactive) and the cell number change came out at -8.53%.

Turning to `COc1ccc(NC(=O)[C@@H](NC(=O)c2ccccc2)C(C)C)cc1S(=O)(=O)N1CCCCC1`, the “lipid storage change, negative = inhibition” value was -1.46% (inactive) and the cell number change was -2.25%.

Regarding `CC1CCN(S(=O)(=O)c2ccc(NC(=O)c3ccco3)cc2)CC1`, the Potency was 16.4 µM (active) and the cell number change is -3.17%.

As for `CC(=O)Nc1ccc(S(=O)(=O)NC(CC(=O)NC2CCCCC2C)C(C)C)cc1` (stereo not given), the result was inactive.

On to `Cn1c(COc2ccc(Cl)cc2)nnc1SCC(=O)NC1CCCC1`, for which the Potency is 14.6 µM (active) and the cell number change was 17.9%.

With `CCC(C)Oc1nc2c(c(=O)n(C)c(=O)n2C)n1C` (stereo not given), the “lipid storage change, negative = inhibition” value was 5.16% (inactive) and the cell number change came out at 14.8%.

For `Cc1nc2ccccc2c(=O)n1/N=C/c1ccccc1O`, the “lipid storage change, negative = inhibition” value was -4.47% (inactive) and the cell number change is 14.5%.

Consider `Cc1csc(NC(=O)c2ccc(S(=O)(=O)N3CCCC3)cc2)n1`, for which the “lipid storage change, negative = inhibition” value was 3.45% (inactive) and the cell number change was 5.75%.

Regarding `Cc1cc(C)nc(NC(=O)c2c(Cl)cccc2Cl)n1`, the “lipid storage change, negative = inhibition” value is -9.48% (inactive) and the cell number change was 0.843%.

Take `CSC1=NCCN1S(=O)(=O)c1ccc2ccccc2c1`: the “lipid storage change, negative = inhibition” value is 3.31% (inactive) and the cell number change amounted to 1.31%.

Take `CCn1c2ccccc2c2cc(N=C3SC(CC(=O)Nc4ccccc4OC)C(=O)N3C)ccc21` (stereo not given): the result was inactive.

Turning to `CCC(CC)C(=O)NCCc1ccc(F)cc1`, the Potency was 25.9 µM (active) and the cell number change is 0.621%.

Turning to `CCOC(=O)Cc1csc(NC(=S)NC(=O)c2ccc(C)cc2)n1`, the “lipid storage change, negative = inhibition” value is 8.49% (inactive) and the cell number change was 12.7%.

Regarding `COC(=O)CN1C(=O)NC2(CCCc3ccccc32)C1=O` (stereo not given), the compound was called inactive and the cell number change was determined as 1.11%.

In the case of `Cc1ccc(-n2ncc(C(=O)NC3CC3)c2C2CCN(C(=O)OC(C)(C)C)CC2)cc1`, the “lipid storage change, negative = inhibition” value is -3.19% (inactive) and the cell number change amounted to -12.2%.

Take `NNC(=O)c1ccc2[nH]c3c(c2c1)CCCC3`: the “lipid storage change, negative = inhibition” value was 6.92% (inactive) and the cell number change was 7%.

Take `Cc1c(CNC(=O)C2CC2)c(-n2cccc2)n(Cc2ccccc2)c1C`: the “lipid storage change, negative = inhibition” value is 12.7% (inactive) and the cell number change turned out to be 18.9%.

On to `COc1ccc(Br)cc1CN(C)C(=O)c1ccc2c(c1)NC(=O)C(C)S2` (stereo not given), for which the “lipid storage change, negative = inhibition” value is 4.83% (inactive).

Regarding `CC1=NN(Cc2ccccc2)C(=O)C1`, the “lipid storage change, negative = inhibition” value was -22.5% (inactive) and the cell number change worked out at 11.6%.

Take `COc1ccccc1NC(=O)/C(C#N)=C/c1ccncc1`: the Potency is 1.16 µM (active) and the cell number change was -3.78%.

For `CCOc1ccc(N2C(=O)c3cccnc3C2=O)cc1`, the “lipid storage change, negative = inhibition” value was 12.3% (inactive) and the cell number change is -11.4%.

For `CC1(C)C(C=C(Cl)Cl)C1C(=O)N(Cc1ccccc1Cl)C1CCS(=O)(=O)C1` (stereo not given), the call was inactive and the cell number change was -19.9%.

Regarding `CCOc1ccccc1OCC(=O)Oc1ccc(C)c(C)c1`, the “lipid storage change, negative = inhibition” value is 2.5% (inactive) and the cell number change is 18.7%.

Regarding `O=C(Nc1cc(Cl)cc(Cl)c1)C1CCCC1`, the Potency was 20.6 µM (active) and the cell number change came out at -3.7%.

As to `CCN1CCN(C(=O)c2cc(COc3ccc4ncccc4c3)on2)CC1`, the outcome was inactive and the cell number change was -6.54%.

Take `Nc1ncc(-c2ccc([N+](=O)[O-])cc2)cn1`: the “lipid storage change, negative = inhibition” value is 10.8% (inactive) and the cell number change turned out to be 12.5%.

`O=C(O)CC1S/C(=N/N=C/c2ccc(Br)cc2)N(c2ccccc2)C1=O` (stereo not given): the “lipid storage change, negative = inhibition” value was -1.72% (inactive) and the cell number change came to -1.06%.

Turning to `CCOC(=O)c1cnc2c(C)c(-c3ccccc3)[nH]n2c1=O`, the “lipid storage change, negative = inhibition” value is -2.41% (inactive) and the cell number change worked out at 6.05%.

For `COC(=O)c1ccc(NC(=O)CCc2nnc3ccc(N4CCC5(CC4)OCCO5)nn23)cc1`, the result was inactive and the cell number change is -17.4%.

With `COc1ccc2c(c1)C(C)=CC(C)(C)N2C(=O)C(C)N1C(=O)c2ccccc2C1=O` (stereo not given), the “lipid storage change, negative = inhibition” value is 5.97% (inactive) and the cell number change was determined as 1.95%.

As for `CCOC(=O)C(C)(C)N(Cc1ccccc1C)S(=O)(=O)c1ccc(Cl)c([N+](=O)[O-])c1`, the call was inactive and the cell number change was -1.56%.

For the compound `COc1ccc(NS(=O)(=O)CC23CCC(CC2=O)C3(C)C)cc1` (stereo not given), the “lipid storage change, negative = inhibition” value was -15.4% (inactive) and the cell number change came out at 6.22%.

Regarding `Cc1c(C)n(Cc2ccc(F)cc2)c2ccc(C(=O)NCCCN3CCOCC3)cc12`, the Potency is 29.1 µM (active) and the cell number change is 38.2%.
